# Measurements published in the OligoGym collection.
# Target: EFNB2
# Experiment: pooled miR-30 sensor sort-seq; sequence = guide strand
# Conditions: shRNA
# Also: reference of the scale not given here.
row,Sequence,sensor-assay potency score (higher = more potent)
1,TAAAAAACCAACATTGCTCTAT,0.0453
2,TTAGCATAGAACCAAAACGTAG,-1.59
3,TTGCACACCTTAACTAGCCCGA,-0.379

# Target: EGFLAM
# Experiment: as above
# Conditions: shRNA
row,Sequence,sensor-assay potency score (higher = more potent)
1,TAGTCATTGACACAGAAGCTGT,-1.47
2,TTCTTGTCGAAATCTGGCCTGA,-0.665
3,TCTCTGTAGAGCATAACCGTGT,-0.368
4,TAAGCTGCTATGCTCACACGAT,-0.515
5,ATAACAATATCTTCTGAGCAGC,-1.01
6,TTGATGTGTGATCTCTGGCAGC,-0.345
7,TTAGATATAGACATCTTCTTGC,0.604
8,TGAATCACAACACAGTCACTGA,-0.715
9,TAGAGCATAACCGTGTGCCAAC,-1.37
10,ATCTCTGTAGAGCATAACCGTG,-1.58
11,ACACATTTGATCTTGATCCTGA,0.527
12,TTGAGGTCCACTTCTTGTCGAA,-0.198

# Target: EGF
# Experiment: as above
# Conditions: shRNA
row,Sequence,sensor-assay potency score (higher = more potent)
1,TTACTTACAATCTTGTAACTGA,0.581
2,TTAGTGATTATTTTGGAACGTT,0.208
3,TAAATTTTGAAACTACTGGCAA,-0.0191
4,TTGAGTAGGTGATTAGTCGTAG,0.0164
5,TTACATACTCTCTCTTGCCTTG,-0.0399
6,TCTTCTGACACTCTAGTCTTGG,-0.41
7,AAACAAGTTGATGACATCGTTT,-0.985
8,TTGCAAACAAATTATGCTGTGT,0.205
9,TTGAGAATTGGCAAACAGCAAA,-1.09
10,TATATTACATACTCTCTCTTGC,0.906
11,TATCAGAACATAGTTTTCCATC,-1.09
12,TTCATTAACATCTTCACAGTAC,0.809
13,TTCTCTGTTGTACTGAATCCAA,-0.8
14,TTAATTCTAACCATGTCCTTTC,-0.226
15,TACTGTAATGATTCCTTCCTGT,0.571
16,TTGTCTTTCTAAATCCACCCAA,0.0842
17,TAATGTGGACAGAACCTCCATC,-0.544
18,TAAATCACTCCTTCCAATCAGA,-0.116
19,TTCTGTAATGTTATCTTCTGAC,-0.544
20,TAAACCTTTCTACTGGATCAAC,-1.16
21,TTGACCAAATAACTTCTTCATT,-1.32
22,TATCGGGTGAGGAACAACCGCT,-0.49
23,TTAGATCAACTTCACCACCTGC,-0.392
